A selection: hits, their analogues and other compounds. The true share with any hit is near 3.8%.
ATXN viability: cell viability loss in ATXN counter-screen; Potency, µM (doses to about 56.7 µM), most hits filed as cytotoxic; AID 651635; 400,000 tested, 0.49% active; S2 cells (HEK-293 line with an ATXN2-luciferase reporter) viability, CellTiter-Fluor protease fluorescence, 24 h; further: nearly all actives have a fitted effect of over 40% in size
ATXN2 expr inh: ATXN2 expression inhibition; Potency, µM (highest dose often 57 µM), for inactives: at the highest dose activity change, negative = inhibition, usual class: inhibitors; 360,000 tested, 0.72% active; HEK-293 ATXN2-luciferase reporter, luminescence, 24 h; AID 1745845; further: on the % scale 0 is the no-effect control and ±100 the full control effect; nearly all actives have a fitted effect of over 55% in size
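qHTS (up to 57 uM final) was run with 24 h compound exposure of reporter cells at 37 °C. Each well was multiplexed: SteadyGlo luminescence measured ATXN2-luciferase expression after a fluorogenic Gly-Phe-AFC viability readout (25 uM final).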
HepG2 tox: kills HepG2 cells in TGF-b inhibitor counter-screen; HepG2 CAGA-GFP viability, ATP luminescence, 18 h; Potency, µM (doses to about 46.1 µM), for the others: top-dose activity change, negative = cytotoxicity, hits mostly cytotoxic; 410,000 tested, 0.76% active; AID 588856
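HepG2 CAGA-GFP cells (1000/well, DMEM with 1% FBS) received compound, then TGF-beta at 500 pg/mL final, and were incubated 18 hours at 37 degrees C. Viability was read by CellTiter-Glo luminescence. Media-only wells were set as complete cell-killing and DMSO as no toxicity.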
Nrf2 inh: Nrf2 pathway inhibition; Potency, µM (series often up to 46 µM), without a hit: at the highest dose activity change, negative = inhibition, most hits filed as inhibitors; 360,000 tested, 2.1% active; A549 ARE-Fluc reporter, luciferase luminescence, 18-24 h; further: on the % scale 0 is the no-effect control and ±100 the full control effect; nearly all actives have a fitted effect of over 60% in size
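Two sequential reads on A549 ARE_Fluc cells exposed to compound for 18-24 h: a CellTiter-Fluor fluorescence read for viability, then a luciferase luminescence read for Nrf2/ARE activity.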
TGFb inhibitor: blocks TGF-b signaling | HepG2 CAGA-GFP TGF-b/SMAD3 reporter, GFP fluorescence, 18 h; TGF-beta stimulated, 500 pg/mL final | Potency, µM (series often up to 46.1 µM), for inactives: top-dose activity, negative = inhibition, hits mostly inhibitors | 410,000 tested, 1.2% active | AID 588855; further: on the % scale 0 is the no-effect control and ±100 the full control effect; nearly all actives have a fitted effect of over 65% in size
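HEPG2 CAGA-GFP, 1000 cells/well; 2 h settle, 37 C; cpd via pin tool; TGF-b 500 pg/mL final; 18 h, 37 C; GFP imaging ex488/em500-530; %Activity normalised to -TGF-b and +DMSO controls; CRC fit, curve class.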
A549 viability: counter-screen for Nrf2 inhibitors: cytotoxicity in A549 cells. A549 ARE-Fluc cells, CellTiter-Fluor viability, 18-24 h. Potency, µM (series often up to 46 µM), for inactives: top-dose activity change, negative = cytotoxicity, hits mostly inhibitors. 390,000 tested, 0.16% active. AID 504648; further: on the % scale 0 is the no-effect control and ±100 the full control effect
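A549 ARE_Fluc cells in 5% FBS OPTI-MEM were exposed to compounds in concentration-response for 18-24 h at 37 deg C. Viability was read by CellTiter-Fluor fluorescence (Ex 405/Em 525) after 30 min, before the luciferase read.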
* hit, by the source's call; i = inactive; u = inconclusive; x = no result shown; ! = a repeat was not active; [ ] = another dose, or the depositor's remark. The call rests on the fitted dose curve; in most records, active means well fitted curve in the direction sought with a large enough effect; inconclusive means small, poorly fitted or top-dose-only effect, or another doubt; inactive means no such curve, though single readings can be large; an effect the other way counts as inactive or inconclusive. Potency means the concentration at half of the fitted maximal effect.

SMILES	ATXN viability	ATXN2 expr inh	HepG2 tox	Nrf2 inh	TGFb inhibitor	A549 viability
CC1=C(C)CN2CC(C#N)=C(N)C2C1 (configuration not stated)	i	-2%	-6%	x	24%	x
COc1ccc(CN2CCN(c3ncnc4sc5c(c34)CCCC5)CC2)cc1F	x	x	-2%	10µM*	x	-19%
C[C@@H]1O[C@@H](O[C@@H]2C=C3CCC4C(CC[C@]5(C)[C@@H](c6ccc(=O)oc6)CC[C@]45O)[C@@]3(C)CC2)[C@H](O)[C@H](O)[C@H]1O (some centres not stated)	u	-82%	-68%	u	-98%	u
C[C@@H]1CCC2[C@@H](C)C(=O)O[C@@H]3OC4(C)CCC1[C@@]23OO4 (some centres not stated)	i	6%	-18%	-1%	-17%	-3%
COc1ccc(Br)cc1C1SCC(=O)Nc2c1c(C)nn2-c1ccccc1C (configuration not stated)	i	u	-22%	6%	-20%	9%
Cc1ccc(C)c(S(=O)(=O)c2nnn3c2nc(N2CCCC2)c2sccc23)c1	x	x	-22%	u	8%	3%
O=C(O)C1CC2(Cl)C(Cl)=C(Cl)C1(Cl)C2(Cl)Cl (configuration not stated)	i	-3%	-10%	-3%	-1%	-12%
CCOc1ccc(-c2cc(C)[n+](CCc3ccc(OC)c(OC)c3)c(-c3ccc(OCC)cc3)c2)cc1	u	u	-35%	u	u	-10%
COc1cccc2c1N=C1CCCC3CN(C(C)=O)CCC123 (configuration not stated)	i	-2%	-1%	-13%	-1%	-2%
CC(C)[C@]12O[C@@H]1[C@@H]1O[C@]13[C@]1(O[C@H]1C[C@@H]1C4=C(CC[C@@]13C)C(=O)OC4)[C@H]2O	x	0.12µM*	x	x	x	x
CCCOP(=O)(OCCC)c1nc(-c2ccccc2)oc1NCc1ccccc1	i	-13%	-51%	18µM*	u	u
COc1cccc(C(=O)C2CCCN(Cc3cccc(C)n3)C2)c1 (configuration not stated)	u	x	-34%	3%	u	-16%
CC(=O)/C=C/c1ccccc1	i	4%	-8%	5%	3%	3%
CCOP(=O)(OCC)c1ccc2ccc3ccccc3c(=O)c2c1	i	-20%	-52%	5%	-5%	3%
COCCCn1c(N)c(C(=O)NCCC(C)C)c2nc3ccccc3nc21	x	-36%	-100%	16µM*	u	u
Cc1ccccc1CN1C(=O)C(C)N=C(c2ccccc2)c2ccccc21 (configuration not stated)	x	x	-19%	x	-5%	0%
COc1ccc(-c2nc3ccccc3c(=O)n2-c2ccc(OC)cc2)cc1	i	-16%	-8%	-6%	-5%	2%
CC1(C)Cc2c(c(N3CCOCC3)nc3sc4c(NCc5ccccc5)nnnc4c23)CS1	i	-29%	-12%	2.6µM*	19%	-2%
O=C1NCN(c2ccccc2)C12CCN(C(c1cccc3ccccc13)c1nnnn1C1CCCCC1)CC2 (configuration not stated)	u	10%	1%	x	u	x
O=C1C(=O)c2cccc3cccc1c23	u	u	7%	11%	u	1%
CC(=O)C1C(N2CC2)CC2C3CC=C4CC(O)CCC4(C)C3CCC21C (configuration not stated)	14µM*	0%	-3%	3%	-8%	8.2µM*
CCN(CC)C(C)C(=O)c1ccccc1 (configuration not stated)	i	7%	x	x	x	x
C=C1C(=O)OC2CC(C)C3C=CC(=O)C3(C)C(O)C12 (configuration not stated)	u	u	-118%	5.8µM*	3.2µM*	10µM*
CCn1nc(C)c(CN2CCCC(C(=O)c3cccc(OC(C)C)c3)C2)c1C (configuration not stated)	i	x	-18%	10µM*	-7%	0%
Cc1ccc(C)c(NC(=O)Cn2c(=O)oc3cc(S(=O)(=O)NCc4ccccc4)ccc32)c1	i	-9%	-37%	0%	u	-2%
SMILES	ATXN viability	ATXN2 expr inh	HepG2 tox	Nrf2 inh	TGFb inhibitor	A549 viability
O=[N+]([O-])/C=C1/NCCN1Cc1ccc(Cl)nc1	i	-6%[11.3 µM]	5%	0%	0%	5%
CC(C)(C)c1cc(C=C(C#N)C#N)cc(Br)c1O	x	27µM*	x	x	x	x
CCOC(=O)[C@]12Cc3cc(C)ccc3[C@H]1N(Cc1ccccc1)C(=O)c1ccccc12	u	u	-21%	23µM*	10µM*	u
CC(=O)c1ccc2c(c1)N(CCCN(C)C)c1ccccc1S2	u	u	-23%	4%	32%	2%
NC(Cc1ccc(F)cc1)c1csc(Nc2cnccn2)n1 (configuration not stated)	i	10%	-34%	x	2%	x
NS(=O)(=O)c1ccc(N=Cc2c(O)n(C3CCCCC3)c(=O)n(C3CCCCC3)c2=O)cc1	x	u	-111%	u	16µM*	u
CC(=NCCN1CCCCC1)c1c(O)n(-c2ccc(Cl)cc2)c(=O)[nH]c1=O	i	4%	6%	-8%	-2%	-21%
C[n+]1c2ccccc2nc2ccc(NCCO)cc21	13µM*	-34%	-36%	u	-8%	16µM*
Oc1cccc2cccnc12	13µM*!	11µM*!	5.6µM*	-8%	3.5µM*	-9%
O=c1[nH]c(=S)[nH]c(O)c1/C=C1/C=c2ccccc2=N1	i	-14%	-42%	-17%	13µM*	1%
O=[N+]([O-])c1ccc(Cl)c([N+](=O)[O-])c1	18µM*	u	7.1µM*	u	5µM*	-16%
CC(C)Oc1cccc(NC(=O)c2ccccc2C(F)(F)F)c1	i	-13%[116 µM]	x	x	x	x
C[C@]12CCC3C(CC[C@@H]4C[C@H](O)CC[C@]34C)C1CCC2=O (some centres not stated)	i	8%	0%	-10%	-16%	3%
CN(Cc1ccccc1)C(=O)c1ccc(NC(=O)C2CCN(C(=O)OC(C)(C)C)CC2)cc1	u	25µM*	2%	16µM*	-9%	-5%

Screening data deposited in PubChem by National Center for Advancing Translational Sciences (NCATS).
